± gives the standard deviation.
Tests used:
Streptococcus suis HE06 = experiment: percent growth relative to DMSO control; higher = less growth inhibition; settings: 10 µM; incubation time 18 h
Description: (§1)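 CLSI broth microdilution: 5x10^4 CFU of Streptococcus suis (strain P1/7 or HE06) incubated with 10 µM Pathogen Box compound in cation-adjusted Mueller Hinton broth, 37 °C, 5% CO2, 18 h. Growth read as OD600 and expressed as percent of the DMSO-treated control (100%); mean ± SD of three independent experiments.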

Streptococcus suis P1/7 = experiment: as above; settings: 10 µM; incubation time 18 h
Description: as §1

SMILES	percent growth (Streptococcus suis HE06) [%]	percent growth (Streptococcus suis P1/7) [%]
CCC(Sc1nc2ccccc2o1)C(=O)Nc1nccs1 (centres undefined)	0	9.43 ± 16
CC1=NN(c2nc3ccccc3s2)C(=O)C1Cc1cccc2ccccc12 (centres undefined)	0.762 ± 0.8	3.74 ± 3.5
CCC(=O)Nc1ccccc1C(=O)Nc1ccccn1	93.7 ± 5.2	103 ± 41
Nc1nccc2ccc(-c3ccc4nccn4c3)cc12	85.8 ± 25	61.4 ± 20
COc1cc(-c2cc(-c3ccc(S(C)(=O)=O)cc3)cnc2N)ccc1O	106 ± 34	70.7 ± 22
Cc1cc(C)cc(COc2ccc3c(C)c(CCC(=O)O)c(=O)oc3c2C)c1	39.9 ± 40	35.3 ± 14
CCCCc1ccc(C(=O)Nc2nccc3ccccc23)nc1	32.4 ± 32	13.4 ± 21
O=C(c1[nH]nc2c1CCCC2)N1CCN(Cc2ccc3c(c2)OCO3)CC1	81.9 ± 4.7	99.9 ± 45
COc1ccc(C2=NN(C3CCCCCC3)C(=O)[C@@H]3CC=CC[C@H]23)cc1OCCCCOc1ccc(-c2nn[nH]n2)cc1	0	0.12 ± 0.21
Cc1cc(C(=O)Nc2ccc(-c3ccccc3)cc2)no1	103 ± 36	118 ± 42
Cc1cc(O)nc(-n2nc(C)cc2C)n1	18.2 ± 21	2.28 ± 2.3
Cc1ccc(-c2cc(C(=O)Nc3cccnc3)c3cc(Br)ccc3n2)cc1	99.1 ± 11	69.7 ± 1.4
COC(=O)c1cccc2oc(-c3cccc(OC)c3NC(=O)c3cc(-c4ccccc4)on3)nc12	102 ± 25	66 ± 18
Clc1cccc(C(c2ccc(CN3CCNCC3)cc2)n2ccnc2)c1 (centres undefined)	96.6 ± 38	76.7 ± 5.8
CC(C)(C)c1ccc(N[C@@H]2CCCC[C@H]2NC(=O)c2ccco2)cc1	104 ± 7.9	78.1 ± 19
COc1ccc(N(CCc2cccc(C)n2)C(=O)C2CCCCC2)cc1	115 ± 37	105 ± 28
O=C(NC1CCCCC1)N1CCN(Cc2ccc3c(c2)OCO3)CC1	78.5 ± 7.2	52.2 ± 38
COc1cccc(-n2nnnc2S(C)(=O)=O)c1	88.1 ± 9.8	67.1 ± 23
N=C(N)Nc1ccc(-c2ccc(-c3ccc(N=C(N)N)c(Cl)c3)o2)cc1Cl	27.7 ± 29	53.1 ± 27
CN(C(=O)c1cc2c(-c3cncnc3)cccc2[nH]1)c1ccccc1	102 ± 29	72.2 ± 27
Nc1ccc2ncnc(Nc3ccc(OCc4cccc(F)c4)c(Cl)c3)c2c1	111 ± 9.4	81.2 ± 18

SMILES	percent growth (Streptococcus suis HE06) [%]	percent growth (Streptococcus suis P1/7) [%]
c1csc(-c2cnc3sc(NCC4CCOCC4)nn23)c1	109 ± 22	91.2 ± 16
c1ccc(Oc2ccc(-c3cncc(-c4ccc5[nH]ccc5c4)n3)cc2)cc1	109 ± 24	83.7 ± 20
Cc1ccc2nc(C)c(-c3ccn(Cc4ccccc4)n3)n2c1	90 ± 35	62.9 ± 23
Clc1cccc(CO[C@H]2CCc3ccccc3[C@@H]2n2ccnn2)c1	97.4 ± 3.9	95.9 ± 18
Cc1ccc(S(=O)(=O)N2CCN(C(=O)c3cc(-c4ccccc4)[nH]n3)CC2)cc1	118 ± 39	83.1 ± 19
COc1cccc(CC(=O)N2CCC(n3c(C)nc4ccc(F)cc43)CC2)c1	104 ± 52	65.2 ± 15
COc1cc(NC(=O)Cc2nn(C)c(=O)c3ccccc23)ccc1Cl	82.8 ± 6.6	108 ± 46
CO[C@@H](C(=O)N1Cc2[nH]nc(NC(=O)c3ccc(N4CCN(C)CC4)cc3)c2C1)c1ccccc1	82.9 ± 11	86.3 ± 15
Cc1cc(NC(=O)c2ccc(S(=O)(=O)N(Cc3ccccc3)C(C)C)cc2)no1	105 ± 27	71.6 ± 30
FC(F)(F)c1cc(NCCc2ccccc2)nc(-c2ccccn2)n1	1.92 ± 3.3	9.89 ± 17
COc1ccc(Oc2ccc([C@@H](C)N(C)c3ncc4c(N)nc(N)nc4n3)cc2)cc1	104 ± 32	83.9 ± 75
c1ccc(-c2cc(N3CCCCC3)c3ccccc3n2)nc1	0.646 ± 1.1	0.354 ± 0.61
CC(Oc1cccc(Cl)c1)C(=O)Nc1ccc2oc(-c3ccncc3)nc2c1 (centres undefined)	75.2 ± 17	77.5 ± 2.9
O=C(OCc1ccccc1)N1CCC(c2cc(-c3ccncc3)c(-c3ccc(F)cc3)[nH]2)CC1	126 ± 61	92 ± 13
COc1ccccc1OCCCCn1c(C2CC2)nc2ccccc21	102.6 ± 0.9	102 ± 21
O=C(Nc1nnc(S)s1)c1cc(Br)ccc1Cl	107 ± 10	79.5 ± 9.2
FC(F)(F)c1cccc(-c2nc3c(NCc4ccncc4)nccc3[nH]2)c1	90.4 ± 20	72.5 ± 22
CCCCS(=O)(=O)Nc1ccc2cnn(C)c2c1	92.3 ± 11	73 ± 10
NCCN(C(=O)c1ccc(Cl)cc1Cl)c1ccc(OCc2ccc(Cl)cc2)cc1	68.3 ± 61	25 ± 43
CN1CCCN(C(c2ccccc2)c2ccc(Cl)cc2)CC1 (centres undefined)	91.9 ± 4.1	85.4 ± 14
CC[P](CC)(CC)=[Au][S][C@H]1O[C@@H](COC(C)=O)[C@H](OC(C)=O)[C@@H](OC(C)=O)[C@@H]1OC(C)=O	4.65 ± 3	1.51 ± 1.8
